Whole data set: some 1,500 compounds, median “Inhibition index” near 0.17, cut for the highest 2% near 1.3. What follows is part of a selection rich in the highest values, with near analogues and random picks from the rest.

In this assay the test system is SARS-CoV-2. The assay can be described thus: Inhibition of cell viability relative to arbidol control (inhibition index > 1 indicates higher activity) measured by fluorescence (OD590nm) in Vero E6 cells infected with SARS-CoV-2 (strain BavPat1) at MOI 0.002 after 72hrs. The format is functional, Chlorocebus sabaeus, Vero C1008.
As to `CN1CCC(=C2c3ccccc3CCc3cccnc32)CC1.O=C(O)/C=C\C(=O)O.O=C(O)/C=C\C(=O)O` [AZATADINE MALEATE], the Inhibition index was 0.8296.

Regarding `Cc1cccc(C)c1NC(=O)CC12CCCN1CCC2.Cl`, the Inhibition index is recorded as 0.08672.

For `COc1cc(NC(C)CCCN)c2ncccc2c1.O=P(O)(O)O.O=P(O)(O)O` (centres undefined) [PRIMAQUINE PHOSPHATE], the Inhibition index is 0.6817.

Molecule `CN(C)CCCN1c2ccccc2[S+]([O-])c2ccc(Cl)cc21` (centres undefined) [CHLOROPROMAZINE SULFOXIDE] displayed an Inhibition index of 0.938.

The molecule `CC(CCc1ccccc1)NCC(O)c1ccc(O)c(C(N)=O)c1.Cl` (stereo not drawn) [LABETALOL HYDROCHLORIDE] showed an Inhibition index of 0.3584.

As for `Br.COc1ccc2c3c1O[C@H]1C[C@@H](O)C=C[C@@]31CCN(C)C2` [GALANTAMINE HYDROBROMIDE], the Inhibition index is 0.03283.

As to `CN(C)CCC(c1ccccc1)c1ccccn1.O=C(O)/C=C\C(=O)O` (centres undefined) [PHENIRAMINE MALEATE], the Inhibition index amounted to 0.01395.

The molecule `CN1C[C@H](CNC(=O)OCc2ccccc2)C[C@@H]2c3cccc4c3c(cn4C)C[C@H]21` [METERGOLINE] yielded an Inhibition index of -0.1165.

For the molecule `COc1cc2nc(N3CCN(C(=O)C4CCCO4)CC3)nc(N)c2cc1OC.Cl` (centres undefined), the Inhibition index is reported as -0.01131.

`N=C(N)c1ccc(OCCCCCOc2ccc(C(=N)N)cc2)cc1.O=S(=O)(O)CCO.O=S(=O)(O)CCO` [PENTAMIDINE ISETHIONATE] displayed an Inhibition index of -0.04121.

In turn, `CCOC(=O)C1=C[C@@H](OC(CC)CC)[C@H](NC(C)=O)[C@@H](N)C1.O=P(O)(O)O` [OSELTAMIVIR PHOSPHATE] registered an Inhibition index of -0.01747.

`CO[C@@H]1[C@@H](O[C@@H]2O[C@H](C)[C@@H](O[C@H]3C[C@@](C)(O)[C@@H](O)[C@H](C)O3)[C@H](N(C)C)[C@H]2O)[C@@H](CC=O)C[C@@H](C)[C@@H](O[C@H]2CC[C@H](N(C)C)[C@@H](C)O2)/C=C/C=C/C[C@@H](C)OC(=O)C[C@H]1OC(C)=O` showed an Inhibition index of 1.276.

The molecule `CC1(C)S[C@@H]2[C@H](NC(=O)[C@H](N)c3ccc(O)cc3)C(=O)N2[C@H]1C(=O)O` [AMOXICILLIN] gave an Inhibition index of 0.1371.

Regarding `CN(C)N=Nc1[nH]cnc1C(N)=O`, the Inhibition index worked out at -0.0106.

`Cc1cc(O)c(C(=O)N[C@@H](C(=O)N[C@@H]2C(=O)N3C(C(=O)O)=C(CSc4nnnn4C)CS[C@H]23)c2ccc(O)cc2)cn1` [CEFPIRAMIDE] showed an Inhibition index of 0.7171.

Molecule `Nc1cccc2c1C(=O)N(C1CCC(=O)NC1=O)C2=O` (centres undefined) [POMALIDOMIDE] yielded an Inhibition index of -0.01474.

Take `C[C@]12COC(=O)C[C@@H]1CC[C@@H]1[C@@H]2CC[C@@]2(C)[C@H]1CC[C@]2(C)O` [OXANDROLONE]: the Inhibition index was determined as 0.1105.

Regarding `CC/C(=C(\c1ccccc1)c1ccc(OCCN(C)C)cc1)c1ccccc1.O=C(O)CC(O)(CC(=O)O)C(=O)O` [TAMOXIFEN CITRATE], the Inhibition index worked out at -0.1208.

The molecule `CCN1CCN(C(=O)N[C@@H](C(=O)N[C@@H]2C(=O)N3C(C(=O)O)=C(CSc4nnnn4C)CS[C@H]23)c2ccc(O)cc2)C(=O)C1=O.O.O` [CEFOPERAZONE DIHYDRATE] yielded an Inhibition index of 0.2339.

In turn, `CC(C)NCC(O)COc1cccc2[nH]c3ccccc3c12` (centres undefined) [CARAZOLOL] had an Inhibition index of 0.7194.

Consider `CCN1CCC[C@H]1CNC(=O)c1c(OC)ccc(Br)c1OC.Cl`, for which the Inhibition index was 0.3465.

As for `CN1CCc2cccc3c2[C@H]1Cc1ccc(O)c(O)c1-3.CN1CCc2cccc3c2[C@H]1Cc1ccc(O)c(O)c1-3.Cl.Cl.O` [APOMORPHINE HYDROCHLORIDE], the Inhibition index is 0.4481.

Molecule `CC1(C)S[C@@H]2[C@H](NC(=O)[C@H](NC(=O)N3CCNC3=O)c3ccccc3)C(=O)N2[C@H]1C(=O)[O-].[Na+]` [AZLOCILLIN SODIUM] gave an Inhibition index of 0.01854.

`CCC(=O)[C@@]1(C)[C@H](C)C[C@H]2[C@@H]3CCC4=CC(=O)C=C[C@]4(C)[C@H]3[C@@H](O)C[C@@]21C` [RIMEXOLONE] showed an Inhibition index of 0.1893.

The molecule `CC(=O)OCC(=O)[C@@]1(O)CC[C@H]2[C@@H]3CCC4=CC(=O)CC[C@]4(C)[C@H]3[C@@H](O)C[C@@]21C` [HYDROCORTISONE ACETATE] registered an Inhibition index of 0.145.

`CCOC(=O)c1c(N)sc2c1CCN(Cc1ccccc1)C2.Cl` showed an Inhibition index of 0.8505.

Turning to `Nc1ccc(S(=O)(=O)[N-]c2cnc3ccccc3n2)cc1.[Na+]` [SULFAQUINOXALINE SODIUM], the Inhibition index is given as -0.000446.

`CN(C)[C@@H]1C(O)=C(C(N)=O)C(=O)[C@@]2(O)C(O)=C3C(=O)c4c(O)ccc(Cl)c4[C@@](C)(O)[C@H]3C[C@@H]12.Cl` [CHLORTETRACYCLINE HYDROCHLORIDE] yielded an Inhibition index of 0.03495.

Take `O=C([O-])C[C@H](O)C[C@H](O)/C=C/c1c(C2CC2)nc2ccccc2c1-c1ccc(F)cc1.O=C([O-])C[C@H](O)C[C@H](O)/C=C/c1c(C2CC2)nc2ccccc2c1-c1ccc(F)cc1.[Ca+2]` [PITAVASTATIN CALCIUM]: the Inhibition index is reported as -0.03681.

The molecule `C[C@H](CCc1ccccc1)NC[C@H](O)c1ccc(O)c(C(N)=O)c1` [DILEVALOL] gave an Inhibition index of 1.277.

Molecule `CC[C@]12CCCN3CCc4c(n(c5ccccc45)[C@@](O)(C(=O)OC)C1)[C@@H]32` [VINCAMINE] had an Inhibition index of 0.1041.

The molecule `C[C@]12CC[C@H]3[C@@H](CCC4=CC(=O)CC[C@@]43C)[C@@H]1CC[C@@H]2C(=O)CO` [DESOXYCORTICOSTERONE] displayed an Inhibition index of 0.868.

`Clc1cc(Cl)c(OCC#CI)cc1Cl` [HALOPROGIN] displayed an Inhibition index of -0.09794.

For the molecule `C[C@]12C/C(=C\O)C(=O)C[C@@H]1CC[C@@H]1[C@@H]2CC[C@@]2(C)[C@H]1CC[C@]2(C)O`, the Inhibition index was determined as 1.738.

The record behind these values is ChEMBL document CHEMBL4303097 (2020).
